Compounds with a hit are over-represented: about 9.2% of the library has one in this group of screens.
KDM4E inh: inhibitors of human JMJD2E histone demethylase; B2RXH2; JMJD2E catalytic domain, FDH-coupled NADH fluorescence (FDH is formaldehyde dehydrogenase); Potency, µM (top dose mostly 57.1 µM), inactives show top-dose activity change, negative = inhibition, actives largely listed as inhibitors; hit rate 1.6% among 230,000;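 also: 0% = wells with enzyme and -100% = buffer wells without enzyme; nearly all actives have a fitted effect of over 50% in size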
Target sequence (B2RXH2 1-337 limits assumed): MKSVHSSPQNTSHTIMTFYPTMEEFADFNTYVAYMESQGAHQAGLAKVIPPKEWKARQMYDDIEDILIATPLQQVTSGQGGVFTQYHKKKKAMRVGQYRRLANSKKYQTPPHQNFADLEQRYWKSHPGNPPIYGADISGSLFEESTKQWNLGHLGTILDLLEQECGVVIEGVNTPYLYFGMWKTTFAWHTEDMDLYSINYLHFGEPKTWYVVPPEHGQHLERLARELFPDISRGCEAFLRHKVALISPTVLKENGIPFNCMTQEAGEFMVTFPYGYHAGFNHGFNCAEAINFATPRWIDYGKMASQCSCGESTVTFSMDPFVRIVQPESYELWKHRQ
HTT ATP protect: Huntington cell model cytoprotection by ATP luminescence; AID 1471; PC12 HTT-Q103 induced, cytoprotection, ATP luminescence, 40 h; hit rate 0.14% among 230,000; Potency, µM (titrated, usually from 56.4 µM), without a hit: cytoprotection (ATP increase), most hits filed as activators; active = well fitted curve in the direction sought with a large enough effect; inconclusive = small, poorly fitted or top-dose-only effect, or another doubt; inactive = no such curve, though single readings can be large; an effect the other way counts as inactive or inconclusive; also: % of control where 0% means no effect; nearly all actives have a fitted effect of over 45% in size
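PC12 cells with ecdysone-inducible HTT exon 1 Q103-GFP, induced with 100 nM tebufenozide and co-treated with library compounds in a dose series (1536-well, 1500 cells/well). Cytoprotection read as ATP content by ATPlite luminescence.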
HPGD block: HPGD (human) dehydrogenase inhibition; Potency, µM, for inactives: at the top dose activity change, negative = inhibition, actives largely listed as inhibitors; purified HPGD, NADH fluorescence kinetic, PGE2 substrate; AID 894; hit rate 4.3% among 150,000; P15428; also: % is scaled to controls: 0 for no effect and ±100 for the full control effect
Target sequence (P15428 whole entry, looked up): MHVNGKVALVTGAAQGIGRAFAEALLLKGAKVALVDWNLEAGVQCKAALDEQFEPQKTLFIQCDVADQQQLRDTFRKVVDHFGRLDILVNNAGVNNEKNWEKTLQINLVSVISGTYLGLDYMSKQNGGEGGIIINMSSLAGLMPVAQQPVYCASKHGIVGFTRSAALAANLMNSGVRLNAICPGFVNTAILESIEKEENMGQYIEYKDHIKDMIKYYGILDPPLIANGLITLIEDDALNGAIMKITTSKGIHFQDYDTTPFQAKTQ
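20 nM HPGD preincubated 15 min at room temperature with compound in 50 mM Tris-HCl pH 8, 0.01% Tween 20. Started with 1 mM NAD+ and 30 uM prostaglandin E2; NADH fluorescence (360/450 nm) read 5 times over 30-s intervals, last minus first.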
Lamin A splicing: LMNA splicing modulation | HeLa LMNA splicing GFP/RFP minigene ratio, 48 h | hit rate 0.01% among 200,000 | AID 1487 | Potency, µM (doses to about 46.1 µM), for inactives: top-dose ratio change, negative = inhibition, actives largely listed as inhibitors; active = well fitted inhibition curve with a large enough effect in the signal ratio, with a control signal flat, not every such curve was filed as active; inconclusive = small, poorly fitted or top-dose-only effect, or effect the other way, or a change in a side signal; the % refers to the signal ratio; also: % is scaled to controls: 0 for no effect and ±100 for the full control effect
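Read-out is the ratio of GFP to DsRed2 object intensity, acquired by 488 nm laser-scanning cytometry on HeLa lamin A-EGFP minigene reporter cells. Compound incubation 48 hrs at 37 °C in Opti-MEM with 2% FBS; DMSO 0.5% final.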
HttQ103 aggreg: reduces HttQ103-GFP aggregates in PC12 cells; AID 1688; PC12 HttQ103-GFP aggregates, Acumen cytometry, 40 h; hit rate 1.1% among 220,000; Potency, µM (series often up to 46.1 µM), for the others: at the highest dose activity change, negative = inhibition, actives largely listed as inhibitors; active = well fitted curve in the direction sought with a large enough effect; inconclusive = small, poorly fitted or top-dose-only effect, or another doubt; inactive = no such curve, though single readings can be large; an effect the other way counts as inactive or inconclusive; also: % is scaled to controls: 0 for no effect and ±100 for the full control effect; nearly all actives have a fitted effect of over 60% in size
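Ecdysone-promoter PC12 model expressing HTT exon 1 Q103 fused to GFP, induced by tebufenozide at 100 nM final. Compounds titrated; aggregates sized 1–25 µm scored on a 488 nm laser cytometer.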
ALDH1A1 inh: inhibitors of human aldehyde dehydrogenase 1A1 | P00352 | Purified ALDH1A1, NADH fluorescence, propionaldehyde substrate | hit rate 7.3% among 220,000 | Potency, µM (doses to about 75.3 µM), without a hit: at the highest dose activity, negative = inhibition, most hits filed as inhibitors;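 also: plate controls were no enzyme wells and a reference inhibitor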
An asterisk follows results filed as active; u = inconclusive; x = not tested or not shown; [ ] = remark or other dose. Unless noted, calls follow the shape of the dose curve; as a rule, active = well fitted inhibition curve with a large enough effect (not every such curve was filed as active); inconclusive = small, poorly fitted or top-dose-only effect, or another doubt; inactive = no such curve, though single readings can be large or run the other way. Potency is read from the fitted curve at half-maximal effect.

SMILES	KDM4E inh	HTT ATP protect	HPGD block	Lamin A splicing	HttQ103 aggreg	ALDH1A1 inh
COc1ccccc1N1CCN(C(=O)CCc2c(C)nn(-c3ccc(N4CCCC4)nn3)c2C)CC1	x	x	x	2.6%[46 µM]	x	x
Cc1ccc(OCC(=O)Nc2ccc(CN3CCCCC3)cc2)c(C)c1	u	x	x	-18.7%[46 µM]	x	-5.2%
C/C(=N\NC(N)=S)C1(C)CCCCC1	-2.4%	x	2.5%	-6.2%	3.8%	u
COc1ccc(NC(=O)/C=C/c2ccco2)cn1	-18.4%	-52.5%	x	u	24.1%	7.08µM*
O=C(O)c1c(NC(=O)c2cccc3ccccc23)sc2c1CCC2	9.7%	0.3%	15.8µM*	-10.2%	10.6%[9.22 µM]	u
CCOC(=O)C1(Cc2ccccc2C(F)(F)F)CCN(C2CCN(C(C)C)CC2)CC1	-7.1%	-4.8%[10 µM]	x	14.6%[46 µM]	-10.0%[9.22 µM]	0.6%
COc1ccccc1CNc1nc(-c2ccco2)nn1S(=O)(=O)c1ccc2ccccc2c1	x	x	x	0.6%[46 µM]	x	x
O=C(CCl)Nc1cccc(-c2cnc3ccccc3n2)c1	-8.4%	-68.9%	-15.1%	u	25.1µM*	0.891µM*
CCn1c(SCC(=O)Nc2sc3c(c2C#N)CCCC3)nnc1-c1ccncc1	-0.4%	33.7%[10 µM]	-8.6%	-16.2%	11.6%	17.8µM*
O=C(Nc1cc(S(=O)(=O)N2CCCCC2)ccc1Cl)c1ccccc1NS(=O)(=O)c1ccc(F)cc1	u	-67.3%[10 µM]	u	u	3.16µM*	u
CC(C)N(C(=O)/C=C/c1cccc([N+](=O)[O-])c1)C(C)C	-15.6%	5.4%[10 µM]	x	x	-5.1%[9.22 µM]	-12.5%
CC1(C)Cc2nc3nc(SCC(=O)NCCc4ccccc4)n(-c4ccccc4)c(=O)c3cc2CO1	u	u	-14.1%	10.5%	u	2.51µM*
O=C(OCC(=O)N1c2ccccc2Sc2ccccc21)c1ccc[n+]([O-])c1	0.8%	0.1%	x	-1.5%[46 µM]	-3.6%	23.8µM*
O=C(CCOc1ccccc1)Nc1ccc(S(=O)(=O)N2CCCC2)cc1	-10.9%	-12.3%	-9.1%	-1.6%	-0.3%	22.4µM*
CNc1nn(-c2cccc(Cl)c2)nc1N	-8.1%	2.6%[1.9 µM]	-17.6%	u	-30.8%	2µM*
COc1ccccc1NC(=O)Nc1ccc2c(c1)nc(C)n2C	8.2%	-45.9%[10 µM]	x	x	17.2%[9.22 µM]	10.0%
COc1ccc(S(=O)(=O)N(CCc2ccccc2)CC(=O)NCCCO)cc1	2.0%	-5.5%	-4.8%	2.5%	0.2%	8.91µM*
Cc1onc(-c2c(Cl)cccc2Cl)c1NC(=O)N(C)N	1.3%	1.7%[10 µM]	x	x	-7.2%[9.22 µM]	x
O=C(c1cnccn1)N1CCC2(CC1)CN(Cc1ccccc1)C2	x	-31.2%	-6.2%	x	x	-0.9%
CC(C)c1[nH]nc2c1C(C1C=CCCC1)C(C#N)=C(N)O2 (configuration not stated)	1.6%	-22.4%[10 µM]	x	u	-6.3%[9.22 µM]	14.1µM*
CCOC(=O)c1c(NC(=O)CSc2ccccc2C(=O)O)sc(C)c1C	-2.6%	-7.9%[10 µM]	x	x	-8.9%[9.22 µM]	1.7%
Cc1c(Cl)c(C(=O)NNC(=S)Nc2ccc(F)cc2)nn1C	20µM*	3.0%[10 µM]	x	u	6.0%[9.22 µM]	7.0%
CCOC(=O)C1=NNC2C(=O)N(C3CCCCC3)C(=O)C12 (configuration not stated)	5.9%	-3.7%	-4.9%	0.9%	18.1%	12.6µM*
CC1CN(C(=O)COC(=O)c2ccc(NC(=O)CC#N)cc2)CC(C)O1 (configuration not stated)	-9.8%	27.2%[10 µM]	x	2.6%[46 µM]	1.0%[9.22 µM]	6.31µM*
CC(C)CCCC(C)C1CCC2C3CC[C@H]4CC(=O)CC[C@@]4(C)C3CC[C@@]12C (some centres not stated)	1.0%	x	-16.6%	u	x	8.3%
SMILES	KDM4E inh	HTT ATP protect	HPGD block	Lamin A splicing	HttQ103 aggreg	ALDH1A1 inh
COc1cc(C)c(C(C)C)cc1S(=O)(=O)N1CCOCC1	-5.3%	-4.8%	-3.8%	8.8%	2.8%	3.16µM*
COc1ccc(CCC(=O)NCc2cn3ccccc3n2)cc1	u	12.1%[10 µM]	x	x	38.0%[9.22 µM]	x
CN(C)/C=C/C(=O)c1ccc(-n2cccc2)cc1	-13.6%	11.2%[10 µM]	x	u	14.3%	u
O=C(CSCc1ccc(C(=O)O)cc1)Nc1ccccc1	2.9%	u	x	5.3%[46 µM]	29.4%[9.22 µM]	11.2%
O=c1[nH]cnc2nn(-c3ccccc3)nc12	u	-28.1%	u	4.1%	-5.3%	u
c1csc(-c2nn3c(C4COc5ccccc5O4)nnc3s2)c1 (configuration not stated)	31.6µM*	-12.7%[0.074 µM]	8.91µM*	-3.9%	-26.6%	8.91µM*
Cc1c(Cl)ccc2sc(NC(=O)c3ccc(S(=O)(=O)N4CCCC4)cc3)nc12	x	x	x	12.0%[46 µM]	x	x
CCC(=S)/C=C1\Sc2ccc3ccccc3c2N1CCCS(=O)(=O)O	-21.2%	27.4%	31.6µM*	15.9%	9.8%	-2.8%
C=CCSc1nc2c(c(=O)[nH]c(=O)n2C)n1CC	-9.8%	15.0%[10 µM]	14.1µM*	3.0%	3.5%	14.1µM*
Oc1c(C(c2ccccc2)N2CCC(O)CC2)sc2nc(-c3ccco3)nn12 (configuration not stated)	x	x	x	-6.3%[46 µM]	x	x
O=[N+]([O-])c1ccc(SCCc2ccncc2)cc1	3.8%	10.4%[10 µM]	x	x	10.0%[9.22 µM]	7.94µM*
COc1cc(NC(=O)Nc2ccc(Cl)c(Cl)c2)c(C(=O)O)cc1OC	u	6.8%[10 µM]	x	x	9.5%[9.22 µM]	x
Cc1ccc(-c2nnn(CC(=O)N(C)C3CCCCC3)n2)o1	1.3%	x	x	u	x	0.9%
COc1ccccc1NS(=O)(=O)c1cc(NC(=O)c2cccs2)ccc1N1CCCCC1	25.1µM*	-20.6%[0.074 µM]	-16.8%	u	u	-12.7%
COc1ccccc1CN(Cc1cc2cc(C)ccc2[nH]c1=O)Cc1nnnn1Cc1ccco1	u	-27.9%	u	8.2%	8.1%	u
Cc1ccc(NC(=S)N(Cc2cccs2)Cc2cc3cccc(C)c3[nH]c2=O)cc1	-4.8%	-0.8%[1.9 µM]	-12.8%	-2.8%	12.9%	-4.5%
O=C(Cc1n[nH]c(=O)[nH]c1=O)N/N=C/c1ccccc1O	14.1µM*	-8.0%	-5.3%	-0.3%	6.7%	4.5%
O=C(NCc1cccnc1)c1cccc(S(=O)(=O)N2CCCCC2)c1	3.5%	-9.5%	-6.0%	u	-12.8%	-5.6%
CC(C)COP(=O)(c1ccc(N(C)C)cc1)C(O)c1ccncc1 (configuration not stated)	20µM*	-20.5%[0.074 µM]	28.2µM*	8.2%	8.2%	12.6µM*
N#C/C(=C/c1cccc([N+](=O)[O-])c1)C(=O)Nc1ccccc1O	u	-0.9%[10 µM]	x	x	2.6%[9.22 µM]	x
N#C/C(=C(/O)c1ccc([N+](=O)[O-])cc1)c1nnc2n1CCCCC2	-1.6%	-17.8%	x	-15.8%[46 µM]	31.6%	u
CCc1cccc(CC)c1NC(=O)COC(=O)c1cccc(S(=O)(=O)N2CCc3ccccc3C2)c1	11.5%	18.7%[10 µM]	-3.7%	0.3%	3.1%	-1.0%
NC(=O)c1ccc(NC(=O)COC(=O)c2cccc(Oc3ccccc3)c2)cc1	-2.8%	-11.7%[10 µM]	-10.4%	0.3%	1.6%	6.2%
COc1ccc(/C=C2\SC(=S)NC2=O)cc1OS(=O)(=O)c1ccc(NC(C)=O)cc1	-3.4%	-39.4%	x	x	17.1%	0.708µM*

Source: PubChem (National Center for Advancing Translational Sciences (NCATS))
